Sfp PPTase inh: Sfp phosphopantetheinyl transferase inhibition; Q9F4F7; Biochemical Sfp PPTase activity, qHTS; Potency, µM, for the others: largest response in the series, negative = inhibition, usual class: inhibitors; 310,000 compounds, 3.5% hits;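 also: the enzyme is Sfp with the accession as filed and its product quenches rhodamine fluorescence; potency is read from the fitted curve at half-maximal effect; 0% = enzyme reaction without inhibitor and -100% = no enzyme wells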
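Sfp 15 nM + cpd, 15 min RT; start w/ rhodamine-CoA 5 uM, BHQ-2-YbbR 12.5 uM (final); 50 mM Hepes pH 7.6, 10 mM MgCl2, 0.01% NP-40, 0.01% BSA; read 525/598 nm at 0 and 30 min.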
G9a block: blocks human histone lysine methyltransferase G9a. G9a H3K9 monomethylation, AlphaScreen, 2 h. 350,000 compounds, 8.8% hits. Q96KQ7. AID 504332. Potency, µM (highest dose often 102 µM), for the others: top-dose activity, negative = inhibition, actives largely listed as inhibitors; also: potency is read from the fitted curve at half-maximal effect; nearly all actives have a fitted effect of over 75% in size
Target sequence (Q96KQ7 913-1193 limits assumed): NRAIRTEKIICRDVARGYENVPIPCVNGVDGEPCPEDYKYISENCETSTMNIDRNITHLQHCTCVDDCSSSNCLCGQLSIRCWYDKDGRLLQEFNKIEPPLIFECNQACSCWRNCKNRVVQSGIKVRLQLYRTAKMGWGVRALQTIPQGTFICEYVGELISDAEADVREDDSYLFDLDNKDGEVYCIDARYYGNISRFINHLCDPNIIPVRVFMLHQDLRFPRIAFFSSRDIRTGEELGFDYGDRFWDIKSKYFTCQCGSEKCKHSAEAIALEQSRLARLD
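Quantitative HTS format: methyltransferase activity on a biotin-tagged H3K9 peptide is measured by AlphaScreen, using a rabbit anti-monomethyl-H3K9 antibody with streptavidin donor and anti-IgG acceptor beads. Final levels are 20 nM enzyme, 500 nM peptide, 20 uM SAM; 2 h RT.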
FBPA coupling cs: inhibits coupling enzyme system, counter-screen for aldolase hits | 290,000 compounds, 0.67% hits | AID 2472 | coupling enzyme system counterscreen, AmpLite Red fluorescence | activity change, negative = inhibition, % at 58.2 µM, hits read low; in the data active = activity change below about -30%
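Counterscreen of the coupled detection system alone, without aldolase: glyceraldehyde-3-phosphate coupling enzymes plus AmpLite Red readout. Compounds at 57.5 uM final, 10 min RT preincubation, 20 min RT reaction, fluorescence 525/598 nm.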
Tau fluor cs: counter-screen for tau fibril formation inhibitors; tau K18 P301L Alexa594 fluorescence, heparin fibrillization; Potency, µM (titrated, usually from 57.7 µM), for the others: at the top dose activity change, negative = decrease; 280,000 compounds, 0.93% hits; also: potency is read from the fitted curve at half-maximal effect; nearly all actives have a fitted effect of over 55% in size
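Human tau K18 P301L (15 uM unlabeled, 0.24 uM Alexa 594-labeled) in 100 mM sodium acetate pH 7 with 20 uM heparin, 6 hr at 37 C. ThT 30 uM added, 1 hr ambient; Alexa 594 FP and total fluorescence read at 555/632 nm.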
Tau ThT inhib: inhibitors of human tau fibril formation, thioflavin T binding; recombinant tau K18 P301L (four-repeat tau fragment), heparin-induced fibrillization, ThT fluorescence; AID 1460; Potency, µM (highest dose often 57.4 µM), for inactives: at the highest dose activity, negative = inhibition, actives largely listed as inhibitors; P10636; 270,000 compounds, 2.1% hits; also: potency is read from the fitted curve at half-maximal effect; nearly all actives have a fitted effect of over 55% in size
Target sequence (P10636 561-689 P618L limits assumed): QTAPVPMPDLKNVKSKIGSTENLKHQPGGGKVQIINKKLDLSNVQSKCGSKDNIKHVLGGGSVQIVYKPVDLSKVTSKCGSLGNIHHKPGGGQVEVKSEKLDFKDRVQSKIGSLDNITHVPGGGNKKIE
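In this qHTS, human K18 P301L tau is incubated with compound and heparin for 6 hr at 37 C, and Thioflavin T fluorescence then reports fibril load.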
Tau fibril FP: inhibitors of human tau fibril formation; K18 P301L tau heparin fibrillization, Alexa594 FP, 6 h; P10636; 280,000 compounds, 0.39% hits; Potency, µM (titrated, usually from 57.7 µM), for the others: at the top dose activity, negative = inhibition, actives largely listed as inhibitors; also: potency is read from the fitted curve at half-maximal effect; nearly all actives have a fitted effect of over 55% in size
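Recombinant K18 P301L […], labeled with Alexa 594 at 0.24 uM over 15 uM unlabeled; heparin inducer 20 uM final; 37 C, 6 hr; FP endpoint.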
* = called active by the depositor; ? = inconclusive; . = no result shown; [ ] = another dose, or the depositor's remark. An excerpt weighted towards active compounds, which were near 11% of everything screened. Unless noted, calls follow the shape of the dose curve; as a rule, active = well fitted curve in the direction sought with a large enough effect; inconclusive = small, poorly fitted or top-dose-only effect, or another doubt; inactive = no such curve, though single readings can be large; an effect the other way counts as inactive or inconclusive. Unless noted, % is scaled to controls: 0 for no effect and ±100 for the full control effect.

SMILES	Sfp PPTase inh	G9a block	FBPA coupling cs	Tau fluor cs	Tau ThT inhib	Tau fibril FP
Cc1nc(CSc2nsc(/C=C/N(C)C)c2C#N)cs1	?	20µM*	-12	?	25µM*	-12%
O=C(NCCN1CCOCC1)NC1(C(F)(F)F)Oc2ccc(Cl)cc2O1 (centres undefined)	-34%	10µM*	-1	-15%	?	-13%
CC(C)[C@@H](CC(=O)N[C@@H]1CCNC[C@H]1C(=O)N[C@H](CC(=O)N[C@@H](CCC(=O)O)CC(=O)O)Cc1c[nH]c2ccccc12)NC(=O)C[C@H](CO)NC(=O)[C@@H]1CNCC[C@H]1N	6%	.	-2	-6%	-16%	0%
COC(=O)NC(NC(=S)Nc1ccc([N+](=O)[O-])cc1)C(Cl)(Cl)Cl (centres undefined)	-5%	10µM*	1	?	-13%	-8%
Cn1c(=O)oc2cc(S(=O)(=O)N3CCCC(C(=O)NCCc4ccccc4)C3)ccc21 (centres undefined)	.	2%[59 µM]	.	-11%	-1%	-12%
CS(=O)(=O)N(CC(=O)N1CCCCCC1)c1cccc([N+](=O)[O-])c1	6%	12%[0.501 µM]	4	.	.	.
NC1=NC(=O)/C(=C/c2ccc(-c3ccc(S(N)(=O)=O)cc3)o2)S1	?	?	2	.	.	.
CC(C)(C)OC(=O)CNC(=O)c1nc[nH]c1C(=O)N1CCN(C(=O)OC(C)(C)C)CC1	13%	79µM*	1	.	.	.
O=C1c2ccccc2C(=O)N1CCCc1c[nH]c2ccccc12	8%	50µM*	0	?	-13%	9%
CCCOc1ccc(N2C(=O)C3C(C(C)C)NC4(C(=O)c5ccccc5C4=O)C3C2=O)cc1 (centres undefined)	-2%	?	-5	-5%	-17%	2%
Cc1ccc(-n2ncc3c(N4CCN(C)CC4)ncnc32)cc1Cl	.	-4%[59 µM]	.	?	-13%	?
COc1cc(C2CC(=O)N(c3ccccc3)C3=C2C(=O)OC3)cc(OC)c1OC (centres undefined)	.	-13%[59 µM]	.	-8%	-5%	-3%
C[C@H](NC(=O)N1CCn2c1nc1ccccc12)C(=O)NCCc1ccccc1	6%	21%[0.0925 µM]	.	.	.	.
O=C(CSc1nnc2ccc(-c3cccnc3)nn12)Nc1ccccc1	.	10%[59 µM]	.	.	.	.
COc1cc(CNCc2ccc(C)cc2)cc(OC)c1OC	-22%	28µM*	0	.	.	.
S=c1[nH]nc(-c2ccccc2)n1Cc1ccccc1	12%	4%[2.33 µM]	4	-6%	-11%	2%
CCn1cc(C(=O)N2CCN(c3ccc(C)cc3)C(C)C2)c(=O)c2cc(S(=O)(=O)N3CCCC3)ccc21 (centres undefined)	.	?	.	-10%	-7%	-7%
O=C(c1cc(C(F)(F)F)cc(C(F)(F)F)c1)N1CCC[C@@]2(CCN(Cc3ccncc3)C2)C1	-14%	?	1	.	.	.
Cc1ccc(S(=O)(=O)c2cnc(SCC(=O)Nc3ccccc3C(F)(F)F)[nH]c2=O)cc1C	.	6%[59 µM]	.	-7%	-6%	-3%
O=C(O)c1ccc(N=Nc2c(-c3ccccc3)[nH]oc2=O)cc1	-4%	-16%	10	.	.	.
Cc1nc(C)c(C(=O)OCC(=O)NCCc2ccc(F)cc2)s1	.	40µM*	.	.	.	.
Cc1sc(NC(=O)Cc2ccc3c(c2)OCO3)nc1-c1ccc2c(c1)CCN2C(=O)c1ccc(F)cc1	-10%	40µM*	-2	-24%	-13%	5%
Cc1ccc2nc(N(CCCN(C)C)C(=O)c3cc(-c4cccs4)nc4ccccc34)sc2c1	79µM*	40µM*	-1	.	.	.
Cc1cc(C)n(CCc2nc3c4ccccc4nc(N4CCN(c5ccc(F)cc5)CC4)n3n2)n1	.	-1%[59 µM]	.	0%	-9%	3%
CSc1nc2cc(Oc3cccc(Cl)c3Cl)c(Cl)cc2[nH]1	?	?	1	?	?	13µM*
Cc1cc(O)c(/C=N/Nc2ccc(Cl)cc2)c(=O)o1	79µM*	8.9µM*	1	-12%	?	7%
O=C(N=Nc1c(O)[nH]c2ccc([N+](=O)[O-])cc12)c1ccccc1Cl	?	?	0	-25%	?	12%
CCOC(=O)c1c(NC(=O)C2C3C=CC(C3)C2C(=O)O)sc2c1CC(C)CC2 (centres undefined)	25%	?	15	3%	-10%	-5%
